In the library only some 0.79% were active in any assay of this set; here they are far more common.
Tat transport = blocks Tat-dependent protein export in E. coli; 340,000 tested, 0.036% active; inhibition, % at 10 µM; E. coli MC4100 TorA-mCherry Tat export, fluorescence;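 active means mean replicate inhibition at least 50% and at least half of replicates individually reaching 50%; inconclusive means only one of the two criteria met; inactive means neither criterion met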;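 further: exported cargo escapes ClpAP degradation while cytoplasmic cargo is degraded and loses fluorescence; 0% = median of neutral control wells and 100% = median of NaSCN control wells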
AddAB inh = less growth of phage-infected E. coli with AddAB; E. coli expressing H. pylori AddAB, absorbance growth; inhibition, % at 11.9 µM; 330,000 tested, 0.29% active; AID 435030; in the data active means inhibition above about 12%;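 further: 0% = vehicle wells of infected cells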
AI-2 QS modul = Vibrio harveyi AI-2 quorum sensing modulation; activity change, % at 7.5 µM; 300,000 tested, 0.4% active; Vibrio harveyi JMH597 AI-2 luminescence/OD600 ratio, 9 h; hits give low values; strain lacks LuxN and CqsS sensors; 0 = neutral-control median; AID 2094; in the data active means activity change below about -75%, passing the limit was not always enough; inconclusive means no clear call, values can overlap the other calls;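 further: luminescence divided by OD600 gain over 9 h not by final OD600 alone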
phage Ecoli inh = E. coli growth loss with phage present | growth absorbance | AID 651602 | inhibition, % at 11.9 µM | 360,000 tested, 0.26% active; in the data active means inhibition above about 11%
E coli growth-1 = inhibitors of Escherichia coli growth; OD600 absorbance (test concentration not listed); 330,000 tested, 0.21% active; AID 1053175; OD600, 23 h; hits give low values;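 active means OD600 absorbance below the run mean of sample wells minus 3.6 SD, in any replicate, cut at about 0.56 in these data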
E coli growth-2 = reduces bacterial viability in AddAB counter-screen. E. coli V3065 growth, OD600 absorbance, 18 h. inhibition, % at 11.9 µM. 330,000 tested, 0.27% active. AID 449728;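 active means inhibition above the campaign's mean inhibition across all tested compounds plus 3 SD, cut at about 9.9% in these data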;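 further: uninfected addAB+ strain grown without phage in ampicillin broth; 0% = DMSO wells and 100% = ciprofloxacin 0.95 µg/ml wells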
Numbers without * were called inactive.

`O=C(NC1=NCCS1)c1ccc(N2CCCC2=O)cc1` gave Tat transport -9, AddAB inh 1, AI-2 QS modul -1, phage Ecoli inh 5, E coli growth-1 0.53* and E coli growth-2 0.
`COc1ccc(C(C)=NNC(=O)CNC(=O)Cc2ccccc2)c(OC)c1` gave E coli growth-1 0.6.
Screening Cc1ccc(C(=O)CC(=O)COc2ccc(Cl)cc2)cc1 returned Tat transport -6, AddAB inh -1, AI-2 QS modul -79*, phage Ecoli inh 9, E coli growth-1 0.58 and E coli growth-2 -5.
For CCC(C)=C1SC(N2CCN(C(C)=O)CC2)=NC1=O the results were E coli growth-1 0.68.
For Oc1ccccc1Oc1c(F)c(F)nc(N2CCCC2)c1F the results were Tat transport 6, AddAB inh 0, AI-2 QS modul -94*, phage Ecoli inh 3, E coli growth-1 0.65 and E coli growth-2 1.
CCN1CSC(=S)N(Cc2ccc(OC)cc2)C1 was read as Tat transport -30, AddAB inh 1, AI-2 QS modul 11, phage Ecoli inh 0, E coli growth-1 0.5* and E coli growth-2 0.
`CC(C)(C)c1cc(CSC(=S)NC2CCS(=O)(=O)C2)c(Br)c(C(C)(C)C)c1` (configuration not stated) gave Tat transport 11, AddAB inh 1, AI-2 QS modul 36, phage Ecoli inh 1, E coli growth-1 0.72 and E coli growth-2 -2.
Screening CCOC(=O)C1C2COc3ccccc3C2N2C(=O)N(c3ccc(C(F)(F)F)cc3)C(=O)[C@]12C (some centres not stated) returned E coli growth-1 0.65.
Screening CC1CCN(S(=O)(=O)c2ccc(NC(=O)CN3C(=O)NC(C)(c4ccccc4)C3=O)cc2)CC1 (configuration not stated) returned Tat transport 0, AddAB inh -1, AI-2 QS modul -79*, phage Ecoli inh 1, E coli growth-1 0.66 and E coli growth-2 1.
For CC(/C=C/c1ccco1)=NNC(=O)c1ccc(C)nc1 the results were E coli growth-1 0.68.
For COc1ccc(C=C(C(=O)N2CCCCC2C(=O)O)c2ccc(OC)c(OC)c2)cc1 (configuration not stated) the results were E coli growth-1 0.69.
CCN1/C(=C/c2ccc3cc(C)cc(C)c3[n+]2CC)Sc2cc(C)ccc21 was read as Tat transport -2, phage Ecoli inh 11 and E coli growth-1 0.12*.
`COc1ccc(SCCN2CCC(C(C)(C)C)CCC2=O)cc1` (configuration not stated) gave E coli growth-1 0.63.
For CC(C)c1ccc(NS(=O)(=O)c2ccc3c(c2)oc(=O)n3C)cc1 the results were Tat transport -8, AddAB inh 3, AI-2 QS modul -94*, phage Ecoli inh 0, E coli growth-1 0.69 and E coli growth-2 3.
`CCN1/C(=C\c2ccc3cc(C)ccc3[n+]2CC)Sc2cc(C)c(C)cc21` gave Tat transport 2, AI-2 QS modul 70, phage Ecoli inh 8 and E coli growth-1 0.21*.
For CN(C)c1cc[n+](CC(=O)Nc2cccc([N+](=O)[O-])c2)cc1 the results were Tat transport 7, AddAB inh 1, AI-2 QS modul -44, phage Ecoli inh 0, E coli growth-1 0.64 and E coli growth-2 -1.
For CN1CCN(c2ccc(-c3ccc4ccccc4n3)cc2)CC1 the results were Tat transport 5, AI-2 QS modul 2, phage Ecoli inh 2 and E coli growth-1 0.68.
CCC1OC(=O)C(C)C(OC2C[C@@](C)(OC)C(O)C(C)O2)C(C)C(OC2OC(C)CC(N(C)C)C2O)[C@](C)(OC)CC(C)C(=O)C(C)C(O)[C@]1(C)O (some centres not stated) was read as E coli growth-1 0.39*.
Screening c1ccc(NCc2nc(-c3ccccc3)no2)cc1 returned Tat transport 2, AddAB inh 1, AI-2 QS modul -87*, phage Ecoli inh 4, E coli growth-1 0.69 and E coli growth-2 -2.
For COc1ccc(CC(=O)NCc2nc(-c3ccccc3)no2)cc1 the results were Tat transport 6, AddAB inh 2, AI-2 QS modul -77*, phage Ecoli inh 3, E coli growth-1 0.72 and E coli growth-2 -1.
`O=S(c1cc(Cl)cc(Cl)c1O)c1cc(Cl)cc(Cl)c1O` gave phage Ecoli inh 10.
`CC(C)c1ccc2c(c1)C(N1CCNCC1)Cc1ccc(F)cc1S2` (configuration not stated) gave AddAB inh 1, AI-2 QS modul 4, phage Ecoli inh 4, E coli growth-1 0.13* and E coli growth-2 1.
`O=c1c2cc(Br)ccc2nc(-c2ccc([N+](=O)[O-])cc2)n1O` gave Tat transport -1, AddAB inh 1, AI-2 QS modul -167*, phage Ecoli inh 5, E coli growth-1 0.62 and E coli growth-2 -1.
Screening N=C(N)SCc1cn(-c2ccccc2)nc1-c1ccc(Br)cc1 returned Tat transport 7, AI-2 QS modul -7, phage Ecoli inh 8 and E coli growth-1 0.069*.
Screening O=C(Nc1cccc2ncccc12)c1ccc([N+](=O)[O-])o1 returned Tat transport -16, AddAB inh 12, AI-2 QS modul -109*, phage Ecoli inh 3, E coli growth-1 0.62 and E coli growth-2 7.
Screening COC(=O)C1=C(C(=O)OC)C2N(C)c3ccccc3[C@@]23CC(C(=O)OC)N(C(=O)c2cc(C)oc2C)C3=N1 (some centres not stated) returned E coli growth-1 0.67.
CC(O)C1CNCCN1CCc1cc(C(F)(F)F)cc(C(F)(F)F)c1 (configuration not stated) was read as E coli growth-1 0.7.
Screening Cc1cccc(CN2C(=O)C3Cc4c([nH]c5ccccc45)C(C)(C)N3C2=O)c1 (configuration not stated) returned E coli growth-1 0.72.
`COc1cc(C=NNC(=O)C(Cc2c[nH]c3ccccc23)NC(=O)OCC(C)C)cc([N+](=O)[O-])c1OCc1ccccc1` (configuration not stated) gave E coli growth-1 0.65.
`O=C(NCc1ccccc1Cl)c1cc2ccccc2oc1=O` gave Tat transport -3, AddAB inh -1, AI-2 QS modul -9, phage Ecoli inh 3, E coli growth-1 0.65 and E coli growth-2 0.
Screening CCN1C(=O)C(=c2sc(=C3Sc4ccccc4N3C)c(=O)n2C)N(C)C1=S returned E coli growth-1 0.72.

Screening results: PubChem BioAssay, several laboratories
